Source: PubChem BioAssay AID1211 (NMMLSC, 2008)
Calls of active or inactive are those of the source. No rule for the calls is given here.

Target: Estrogen receptor (Homo sapiens) (UniProt P03372)
Experiment: displacement of fluorescent estrogen from ERalpha – cell-based, Cos7 ERalpha-GFP, flow cytometry, primary screen (AID 1211);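 also: 0% = DMSO vehicle wells and 100% = no E2-Alexa633 signal left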
Conditions: fluorescent ligand competition, stronger effect = higher value

Chain of Estrogen receptor (Homo sapiens) (P03372 whole entry, looked up): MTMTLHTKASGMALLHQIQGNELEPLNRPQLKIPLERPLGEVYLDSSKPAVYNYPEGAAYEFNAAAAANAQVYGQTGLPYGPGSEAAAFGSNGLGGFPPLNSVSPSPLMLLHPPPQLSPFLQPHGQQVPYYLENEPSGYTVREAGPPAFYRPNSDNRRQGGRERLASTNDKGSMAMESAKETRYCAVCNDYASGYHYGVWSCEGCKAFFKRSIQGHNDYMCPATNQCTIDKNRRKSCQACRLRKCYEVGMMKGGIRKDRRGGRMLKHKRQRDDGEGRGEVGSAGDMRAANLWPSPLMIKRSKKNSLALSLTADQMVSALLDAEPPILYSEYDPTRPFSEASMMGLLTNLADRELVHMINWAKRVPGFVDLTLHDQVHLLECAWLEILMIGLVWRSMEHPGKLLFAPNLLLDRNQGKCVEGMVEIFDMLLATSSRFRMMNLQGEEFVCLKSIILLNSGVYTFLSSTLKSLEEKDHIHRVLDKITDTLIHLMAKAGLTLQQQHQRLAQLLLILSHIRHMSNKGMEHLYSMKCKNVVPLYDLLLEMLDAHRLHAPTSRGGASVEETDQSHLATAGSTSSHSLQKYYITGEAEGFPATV

## Cc1ccc(N=Cc2c(O)n(-c3ccc4c(c3)OCO4)c(=O)c3ccccc23)cc1
At 10 µM
  inhibition of ligand binding: 49% (inactive)
Binding inhibition, at 0.1 µM
  inhibition of ligand binding: 19%

## Cc1cccc(N2CSC3=C(C#N)C(c4ccc(C)o4)CC(=O)N3C2)c1 (configuration not stated)
At 10 µM
  inhibition of ligand binding: 27% (inactive)
Binding inhibition, at 0.1 µM
  inhibition of ligand binding: 13%

## O=C1N/C(=C\c2ccc(O)cc2)C(=O)c2ccccc21
At 10 µM
  inhibition of ligand binding: 30% (inactive)
Binding inhibition, at 0.1 µM
  inhibition of ligand binding: 14%

## O=c1c2c([nH]c3ccccc13)C(=C1CCCC1)CC2
At 10 µM
  inhibition of ligand binding: 0% (inactive)
Binding inhibition, at 0.1 µM
  inhibition of ligand binding: 36%

## CC(C)C1Nc2c(O)cc(Cl)c([N+](=O)[O-])c2C2C=CCC21 (configuration not stated)
At 10 µM
  inhibition of ligand binding: 40% (inactive)
Binding inhibition, at 0.1 µM
  inhibition of ligand binding: 16%

## CN(C)NC(=S)Nc1ccc2nc(-c3ccccn3)c(-c3ccccn3)nc2c1
At 10 µM
  inhibition of ligand binding: 11% (inactive)
Binding inhibition, at 0.1 µM
  inhibition of ligand binding: 4%
